From PubChem
TLR4 MyD88 comp = inhibitors of TLR4-MyD88 association in cells, primary screen, cell-based, HeLa CL3-4, BLA complementation, FRET ratio | Toll-like receptor 4 (Homo sapiens) + Myeloid differentiation primary response protein … | HeLa CL3-4 TLR4/MyD88 BLA complementation | inhibition, % at 8.4 µM | 200,000 compounds, 0.18% hits | AID 861, 2007; in the data active means inhibition above about 25%;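 further: 0% = vehicle and 100% = reference inhibitor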
Target sequence (O00206 whole entry, looked up): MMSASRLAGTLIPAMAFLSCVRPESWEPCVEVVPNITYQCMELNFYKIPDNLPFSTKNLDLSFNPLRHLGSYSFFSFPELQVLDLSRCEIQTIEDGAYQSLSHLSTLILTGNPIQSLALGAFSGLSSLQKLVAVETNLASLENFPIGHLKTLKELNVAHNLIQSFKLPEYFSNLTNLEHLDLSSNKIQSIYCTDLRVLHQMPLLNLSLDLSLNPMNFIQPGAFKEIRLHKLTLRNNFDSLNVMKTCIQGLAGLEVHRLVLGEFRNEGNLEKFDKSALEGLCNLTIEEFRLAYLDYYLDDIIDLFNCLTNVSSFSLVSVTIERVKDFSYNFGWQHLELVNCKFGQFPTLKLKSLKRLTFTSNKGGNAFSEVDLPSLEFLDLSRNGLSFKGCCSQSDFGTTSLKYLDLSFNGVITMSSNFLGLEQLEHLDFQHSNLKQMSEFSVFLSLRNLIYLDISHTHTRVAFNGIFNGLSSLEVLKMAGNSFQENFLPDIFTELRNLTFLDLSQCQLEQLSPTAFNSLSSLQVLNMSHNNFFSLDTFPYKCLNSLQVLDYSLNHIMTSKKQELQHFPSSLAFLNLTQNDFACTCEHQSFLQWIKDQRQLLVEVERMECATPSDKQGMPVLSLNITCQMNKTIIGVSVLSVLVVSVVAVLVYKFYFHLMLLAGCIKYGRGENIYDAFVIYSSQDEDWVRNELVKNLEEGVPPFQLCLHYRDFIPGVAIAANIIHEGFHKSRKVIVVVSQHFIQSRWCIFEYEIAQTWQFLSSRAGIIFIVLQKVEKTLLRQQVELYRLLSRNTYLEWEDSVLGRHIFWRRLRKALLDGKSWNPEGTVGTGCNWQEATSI
Target sequence (Q99836 whole entry, looked up): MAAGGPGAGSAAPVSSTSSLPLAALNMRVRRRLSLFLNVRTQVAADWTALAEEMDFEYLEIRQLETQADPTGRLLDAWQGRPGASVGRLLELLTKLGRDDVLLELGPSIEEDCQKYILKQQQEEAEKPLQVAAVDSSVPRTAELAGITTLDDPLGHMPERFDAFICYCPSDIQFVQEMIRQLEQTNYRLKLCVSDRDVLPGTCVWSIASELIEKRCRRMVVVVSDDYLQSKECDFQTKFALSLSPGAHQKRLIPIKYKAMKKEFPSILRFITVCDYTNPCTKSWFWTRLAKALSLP
NOD2-RIPK2 inh = NOD2-RIPK2 binding disruptors in cells, primary screen, fluorescence, CHO cells, BLA complementation; Receptor-interacting serine/threonine-protein kinase 2 (Homo sapiens), O43353; CCF4 ratio; inhibition, % at 4.98 µM; 360,000 compounds, 0.38% hits; AID 624267, 2012; in the data active means inhibition above about 21%;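 further: 0% = vehicle only and 100% = reference blocker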
IDE cell inh = human IDE inhibitors in live cells, primary screen, fluorescence polarization, HEK cells, FAbetaB substrate | 320,000 compounds, 0.41% hits | Insulin-degrading enzyme (Homo sapiens), P14735 | inhibition, % at 5.59 µM | FAbetaB cleavage;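 active means percent inhibition above the average of all tested compounds plus 3 SD, set per screening campaign, cut at about 16% in these data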;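 further: IDE supplied by intact live HEK cells; FP after avidin binding of uncleaved biotin substrate so inhibition keeps polarization high; 0% = DMSO wells and 100% = 60 µM reference IDE inhibitor Ii1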
IDE act = human IDE activators in live cells, primary screen, fluorescence polarization, HEK cells, FAbeta-B substrate; Insulin-degrading enzyme (Homo sapiens), P14735; FAbeta-B cleavage; 0% vehicle, 100% cell-free pure enzyme wells; activation, % at 5.96 µM; AID 493087, 2011; 340,000 compounds, 0.073% hits;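 active means activation above the mean of all tested compounds plus 3 SD, set per screening campaign, cut at about 17% in these data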
TLR9-MyD88 inh = inhibitors of TLR9-MyD88 association in cells, primary screen, cell-based, CHO, BLA complementation, fluorescence. AID 504734, 2011. inhibition, % at 4.98 µM. CCF4 FRET ratio. Toll-like receptor 9 (Homo sapiens) + Myeloid differentiation primary response protein …. 340,000 compounds, 0.21% hits;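 active means inhibition above the mean over all tested compounds plus 3 SD, cut at about 21% in these data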;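 further: 0% = DMSO only wells and 100% = clavulanate BLA inhibitor control wells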
Active calls of the source: *. Hits are enriched below; roughly 0.86% of the tested compounds scored in any of these assays.

For COc1ccc(NC(=O)NS(=O)(=O)c2ccc(C)cc2)cn1 the results were NOD2-RIPK2 inh -2.5, IDE act 30.1* and TLR9-MyD88 inh -9.0.
`COc1cc(/C=C/C(=O)NC(=O)c2ccccc2O)ccc1O` gave NOD2-RIPK2 inh 7.7, IDE cell inh -4.5, IDE act 1.2 and TLR9-MyD88 inh 5.8.
Screening COc1cccc(-n2nnnc2S(C)(=O)=O)c1 returned TLR4 MyD88 comp 7.2, NOD2-RIPK2 inh 49.0*, IDE cell inh -0.4, IDE act 1.1 and TLR9-MyD88 inh 21.9*.
COCCNC(=S)N1CCN(c2nc(-c3ccc(F)cc3)cs2)CC1 was read as NOD2-RIPK2 inh -10.4, IDE cell inh 13.8, IDE act -8.5 and TLR9-MyD88 inh -7.8.
Screening CC1CN(S(=O)(=O)c2ccc(C(=O)Nc3nncs3)cc2)CC(C)O1 (stereo not drawn) returned NOD2-RIPK2 inh -7.7, IDE cell inh 1.5, IDE act 25.8* and TLR9-MyD88 inh -2.1.
`CN(c1ccccc1)S(=O)(=O)c1cccc(NC(=O)COc2cccc([N+](=O)[O-])c2)c1` gave NOD2-RIPK2 inh -5.4, IDE cell inh 3.8, IDE act 17.8* and TLR9-MyD88 inh -4.2.
Screening CN(C)c1ccc(/C=C/c2cc[n+]([O-])cc2)cc1 returned TLR4 MyD88 comp 7.2 and IDE cell inh 22.1*.
Screening Cc1ccc2nc(-c3ccc(NC(=S)NCCC(C)C)cc3)sc2c1 returned TLR4 MyD88 comp -2.1, NOD2-RIPK2 inh -1.0, IDE cell inh 3.4, IDE act 2.4 and TLR9-MyD88 inh -1.2.
`COc1ccc(C2CC(C(F)(F)F)n3nc(CO)c(Cl)c3N2)cc1OC` (stereo not drawn) gave TLR4 MyD88 comp 9.4, NOD2-RIPK2 inh -1.4, IDE cell inh 2.1, IDE act 4.7 and TLR9-MyD88 inh -1.9.
Screening CCN(C[C@H]1N[C@@](Cc2ccccc2)(C(=O)OC)[C@H]2C(=O)N(Cc3ccccc3)C(=O)[C@@H]12)S(=O)(=O)c1ccc(C)cc1 returned NOD2-RIPK2 inh 0.7, IDE cell inh 10.0, IDE act 3.6 and TLR9-MyD88 inh -3.9.
Screening O=[N+]([O-])c1cccc(N=Cc2sc3ccccc3c2O)c1 returned TLR4 MyD88 comp 3.3 and IDE cell inh 2.5.
O=C(c1cc([N+](=O)[O-])ccc1N1CCOCC1)N1CCN(c2ccc([N+](=O)[O-])cc2)CC1 was read as NOD2-RIPK2 inh -2.7, IDE cell inh -15.2, IDE act 29.6* and TLR9-MyD88 inh -1.7.
Screening Cc1ccccc1OCCC(=O)N1CCN(S(=O)(=O)c2ccc(Cl)cc2)CC1 returned NOD2-RIPK2 inh 10.6, IDE cell inh 0.8, IDE act -0.2 and TLR9-MyD88 inh 1.5.
Cc1cc(NC(=O)CCS(=O)(=O)c2nc(-c3ccccc3)cc(C(F)(F)F)n2)no1 was read as NOD2-RIPK2 inh 23.4*, IDE cell inh -0.8, IDE act -0.5 and TLR9-MyD88 inh 10.8.
O=C(Nc1ccc(Cc2ccncc2)cc1)c1cccc([N+](=O)[O-])c1 was read as TLR4 MyD88 comp -3.9, NOD2-RIPK2 inh -1.6, IDE cell inh 1.8, IDE act 0.5 and TLR9-MyD88 inh -8.9.
For O=C(OCn1ncc(Br)c(Br)c1=O)c1ccc(F)cc1 the results were TLR4 MyD88 comp 16.5, NOD2-RIPK2 inh 74.3*, IDE cell inh -5.3, IDE act -7.3 and TLR9-MyD88 inh 34.5*.
Screening CCCn1c(N/N=C\C=C\c2ccccc2)nc2c1c(=O)[nH]c(=O)n2C returned TLR4 MyD88 comp 2.7, NOD2-RIPK2 inh 5.1, IDE cell inh 16.4*, IDE act -1.9 and TLR9-MyD88 inh -3.4.
`CC(C)=CCCC1(C)C=Cc2c(c(C)cc3c2[nH]c2cc(O)ccc23)O1` (stereo not drawn) gave NOD2-RIPK2 inh 0.1, IDE cell inh -5.6, IDE act 24.0* and TLR9-MyD88 inh 3.6.
For CCOC(=O)C1=C(C)N(C)C(C)=C(C(=O)OCC)C1c1ccncc1 the results were TLR4 MyD88 comp 4.6, NOD2-RIPK2 inh 9.0, IDE cell inh 5.5, IDE act -1.0 and TLR9-MyD88 inh -7.3.
`CCN1/C(=C/c2ccc3cccc(C)c3[n+]2CC)Sc2ccccc21` gave TLR4 MyD88 comp 23.8, NOD2-RIPK2 inh 8.4, IDE cell inh 53.1*, IDE act -63.1 and TLR9-MyD88 inh 2.8.
`CCCCNC(=O)C(C1CCCCC1)N(CCN(C)C)C(=O)CCCN1C(=O)NC(c2ccc(-c3ccccc3)cc2)C(C(=O)OCc2ccccc2)=C1C` (stereo not drawn) gave IDE act 4.7 and TLR9-MyD88 inh -4.3.
`COc1ccc(S(=O)(=O)N2CCOCC2)cc1NS(=O)(=O)/C=C/c1ccccc1` gave TLR4 MyD88 comp -10.3, NOD2-RIPK2 inh 5.9, IDE cell inh -4.2, IDE act 3.3 and TLR9-MyD88 inh -13.3.
For O=c1c2ccccc2sn1-c1ccc(S(=O)(=O)N2CCCCC2)cc1 the results were TLR4 MyD88 comp 7.0, NOD2-RIPK2 inh 1.4, IDE cell inh -23.1, IDE act -44.6 and TLR9-MyD88 inh 1.2.
For Cc1cc(NC(=O)CSc2nc3cc(Cl)ccc3c(=O)n2C(C)C)no1 the results were NOD2-RIPK2 inh -0.5, IDE act 6.4 and TLR9-MyD88 inh 1.3.
For Cc1c(-c2ccc(O)cc2)nc2nc(-c3ccccc3)c(-c3ccccc3)nn12 the results were IDE cell inh 91.8*.
CC(C)NC(=O)CSc1ccccc1C(=O)N1CCN(S(=O)(=O)/C=C/c2ccccc2)CC1 was read as NOD2-RIPK2 inh 4.4, IDE cell inh -3.0, IDE act -0.7 and TLR9-MyD88 inh 7.7.
Screening O=C(O)c1cccc(-n2c(/C=C/c3ccccc3)nc3ccccc3c2=O)c1 returned NOD2-RIPK2 inh 5.3, IDE cell inh 5.0, IDE act 2.0 and TLR9-MyD88 inh -9.6.
`CCOC(=O)C1(CC2CC2)CCN(Cc2cnc(N(C)C)s2)CC1` gave TLR4 MyD88 comp 10.1, NOD2-RIPK2 inh -1.3, IDE cell inh 3.4, IDE act 17.4* and TLR9-MyD88 inh -5.0.
`COc1ccc(C2CC(C(F)(F)F)n3nc(C(=O)O)c(Cl)c3N2)cc1OC` (stereo not drawn) gave TLR4 MyD88 comp 2.1, NOD2-RIPK2 inh -9.2, IDE cell inh -2.3, IDE act 18.2* and TLR9-MyD88 inh 12.1.
`COC(=O)c1cn(CCOc2ccc(C)cc2)c2ccccc12` gave TLR4 MyD88 comp 9.9, NOD2-RIPK2 inh 3.5, IDE cell inh -0.2, IDE act -4.9 and TLR9-MyD88 inh 3.2.
For CC(=O)N1CCc2cc(S(=O)(=O)NCCC(=O)N3CCN(Cc4ccccc4)CC3)ccc21 the results were TLR4 MyD88 comp 4.6, NOD2-RIPK2 inh -5.8, IDE cell inh -0.4, IDE act 19.0* and TLR9-MyD88 inh -0.9.
